Reference: PubChem BioAssay AID1794835 (Parasite Biology Lab, Institute for Biomedicine and …, 2023)
The campaign covered roughly 2,500 compounds. About 45 (2%) were called active. Cut-off read from the data, not from the text of the source: active = inhibition mostly above about 45% (no sharp cut-off); inactive = mostly below about 37%. The full list was thinned out, with actives kept by preference.

Assay: anti-Giardia activity of synthetic compounds – Compounds Australia Scaffold Library subset, 24/48 h, primary screen (AID 1794835);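 for inhibition: 0% = parasite counts in DMSO vehicle wells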
Details: Giardia lamblia BRIS/91/HEPU/1279 trophozoite counts, imaging, at 10 µM
[1] = measured here: growth inhibition at 24 h, stronger effect = higher value

## CC(=O)Nc1ccc([N+](=O)[O-])c2nonc12
Higher = more active
  inhibition: 63.4% (active)
[1]
  inhibition: 45%

## CCc1ccc(NC(=O)[C@@H]2c3cc(OC)c(OC)cc3C(=O)N3CCCC[C@@H]23)cc1
Higher = more active
  inhibition: 28.1% (inactive)

## Cc1nn(C)c(C)c1CC(=O)N1CCC(N2CCCC2)C1 (stereo unspecified)
  inhibition: inactive

## CSc1ccc(C2NCc3ccccc3-n3cccc32)cc1 (stereo unspecified)
Higher = more active
  inhibition: 3.9% (inactive)
[1]
  inhibition: 18.8%

## COc1ccc(C2c3cccn3-c3ccccc3CN2C(=O)CCC(=O)NC2CCCCC2)cc1 (stereo unspecified)
  inhibition: inactive

## O=[N+]([O-])c1ccc(N2CCC(c3ncc[nH]3)CC2)c2ccncc12
Higher = more active
  inhibition: 88.1% (active)
[1]
  inhibition: 64.1%

## Cc1cccc(NC(=O)CN2CC(c3ccccc3)CC2=O)c1 (stereo unspecified)
Higher = more active
  inhibition: 10.4% (inactive)
[1]
  inhibition: 2.3%

## CC(=O)N1N=C2C3CCN(CC3)[C@@H]2[C@@H]1c1cccc2ccccc12
  outcome: inactive
[1]
  inhibition: 4.2%

## Cc1ccc2c(C3CCNCC3)c[nH]c2c1
  inhibition: inactive

## Cc1cccc(OCC(=O)N2CCN(Cc3nnsc3Cl)CC2)c1C
Higher = more active
  inhibition: 35.2% (inactive)
[1]
  inhibition: 20.5%
